Results: PubChem BioAssay (Tox21)
Inconclusive results are not listed. Calls of active or inactive are those of the source. Unless noted, calls follow the shape of the dose curve; as a rule, active = well fitted curve in the direction sought with a large enough effect in the repeat runs; inconclusive = weak or mixed curves; inactive = no such curve, though single readings can be large; an effect the other way counts as inactive or inconclusive.

Columns and labels:
[1] = qHTS assay to identify small molecule antagonists of the progesterone receptor (PR) signaling pathway - cell viability counter screen (AID 1346798); conditions: PR-UAS-bla HEK293T viability, CellTiter-Glo luminescence, 16 h; series mostly up to 92.4 µM; also: nearly all actives have a fitted effect of over 50% in size
Summary of the method: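 Measures cytotoxicity in parallel with the PR antagonist reporter read: HEK293T PR-UAS-bla cells get compound and R5020 for 16 hr, and remaining viable cells are quantified by CellTiter-Glo luminescence.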

[2] = qHTS assay to identify small molecule agonists of the progesterone receptor (PR) signaling pathway - cell viability counter screen (AID 1346799; calls by dose curve; also: nearly all actives have a fitted effect of over 45% in size); conditions: PR-UAS-bla HEK293T viability, CellTiter-Glo luminescence, 16 h; series mostly up to 92.4 µM
Summary of the method: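 Using the same plates as the PR reporter screen, HEK293T PR-UAS-bla cells received compounds for 16 hr at 37C and were then lysed with CellTiter-Glo; luminescence was read 30 min later at room temperature.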

[3] = qHTS assay to identify small molecule antagonists of the TGF-beta/Smad signaling pathway - cell viability counter screen (AID 1346824); conditions: SBE-bla HEK293T viability, CellTiter-Glo luminescence; series mostly up to 76.8 µM; also: nearly all actives have a fitted effect of over 50% in size
Summary of the method: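 SBE-bla HEK 293T cells were plated overnight at 37 C, then given compounds in DMSO plus TGF-beta1 (added as 0.25 ng/mL solution) for 5 hr. After the bla read, CellTiter-Glo was added to the same wells and luminescence read after 30 min at room temperature.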

[4] = qHTS assay to identify small molecule agonists of the TGF-beta/Smad signaling pathway - cell viability counter screen (AID 1346829); conditions: SBE-bla HEK293T viability, CellTiter-Glo luminescence, 5 h; series mostly up to 76.8 µM; also: top concentration of the series differs between compounds; nearly all actives have a fitted effect of over 45% in size
Summary of the method: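 Same-well cytotoxicity: CellTiter-Glo added after the 2 hr room-temperature beta-lactamase substrate step, luminescence measured 30 min later; cells had 5 hr of compound at 37 C.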

[5] = qHTS assay to identify small molecule agonists of the TGF-beta/Smad signaling pathway (AID 1346859; active = well fitted activation curve with a large enough effect in the signal ratio in the repeat runs, not every such curve was filed as active; the % refers to the signal ratio); conditions: SBE-bla HEK293T, TGF-beta/Smad beta-lactamase reporter, 5 h; series mostly up to 76.8 µM
Summary of the method: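 Beta-lactamase reporter activity downstream of Smad binding elements was measured in stably transfected HEK 293T cells; compounds were incubated for 5 hr, substrate for 2 hr at room temperature.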

[6] = biological target: Thyrotropin-releasing hormone receptor (Homo sapiens) (UniProt P34981); experiment: qHTS assay to identify small molecule antagonists of the thyrotropin-releasing hormone receptor (TRHR) signaling pathway (AID 1346877; active = well fitted inhibition curve with a large enough effect in the repeat runs, not every such curve was filed as active); conditions: TRHR-HEK293, TRH-induced calcium fluorescence, antagonist mode; series mostly up to 51.3 µM
Chain of Thyrotropin-releasing hormone receptor (Homo sapiens) (P34981 whole entry, looked up): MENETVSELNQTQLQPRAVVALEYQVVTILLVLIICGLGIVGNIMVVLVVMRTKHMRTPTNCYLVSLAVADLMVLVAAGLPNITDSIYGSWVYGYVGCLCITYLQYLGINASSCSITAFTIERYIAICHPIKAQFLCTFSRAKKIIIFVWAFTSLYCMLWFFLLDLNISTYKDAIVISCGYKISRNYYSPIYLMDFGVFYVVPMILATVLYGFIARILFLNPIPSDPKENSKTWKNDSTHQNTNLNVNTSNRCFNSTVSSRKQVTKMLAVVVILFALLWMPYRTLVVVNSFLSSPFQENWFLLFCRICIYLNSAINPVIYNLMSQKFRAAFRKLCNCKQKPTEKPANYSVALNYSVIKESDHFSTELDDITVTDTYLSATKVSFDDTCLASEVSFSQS
Summary of the method: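 Antagonism is measured as suppression of the calcium response to 1 nM TRH in TRHR-HEK293 cells that have been dye-loaded for 2 h at 37 °C after overnight plating. Each compound is tested at 15 concentrations in triplicate.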

[7] = biological target: Thyrotropin-releasing hormone receptor (Homo sapiens) (UniProt P34981); experiment: qHTS assay to identify small molecule agonists of the thyrotropin-releasing hormone receptor (TRHR) signaling pathway (AID 1346891; calls by dose curve;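 also: HEK293 cells expressing TRHR with calcium dye readout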); conditions: TRHR-HEK293 calcium fluorescence, agonist mode; series mostly up to 57.6 µM
Summary of the method: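 Overnight-plated (18 h, 37 °C, 5% CO2) TRHR-Hek293 cells; 2 h calcium dye at 37 °C; compound in DMSO; 3-min kinetic fluorescence read.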

[8] = biological target: Progesterone receptor (Homo sapiens) (UniProt P06401); experiment: qHTS assay to identify small molecule agonists of the progesterone receptor (PR) signaling pathway (AID 1346784; calls by dose curve; also: nearly all actives have a fitted effect of over 30% in size); conditions: PR-UAS-bla HEK293T, beta-lactamase FRET ratio, 16 h; series mostly up to 92.4 µM
Chain of Progesterone receptor (Homo sapiens) (P06401 whole entry, looked up): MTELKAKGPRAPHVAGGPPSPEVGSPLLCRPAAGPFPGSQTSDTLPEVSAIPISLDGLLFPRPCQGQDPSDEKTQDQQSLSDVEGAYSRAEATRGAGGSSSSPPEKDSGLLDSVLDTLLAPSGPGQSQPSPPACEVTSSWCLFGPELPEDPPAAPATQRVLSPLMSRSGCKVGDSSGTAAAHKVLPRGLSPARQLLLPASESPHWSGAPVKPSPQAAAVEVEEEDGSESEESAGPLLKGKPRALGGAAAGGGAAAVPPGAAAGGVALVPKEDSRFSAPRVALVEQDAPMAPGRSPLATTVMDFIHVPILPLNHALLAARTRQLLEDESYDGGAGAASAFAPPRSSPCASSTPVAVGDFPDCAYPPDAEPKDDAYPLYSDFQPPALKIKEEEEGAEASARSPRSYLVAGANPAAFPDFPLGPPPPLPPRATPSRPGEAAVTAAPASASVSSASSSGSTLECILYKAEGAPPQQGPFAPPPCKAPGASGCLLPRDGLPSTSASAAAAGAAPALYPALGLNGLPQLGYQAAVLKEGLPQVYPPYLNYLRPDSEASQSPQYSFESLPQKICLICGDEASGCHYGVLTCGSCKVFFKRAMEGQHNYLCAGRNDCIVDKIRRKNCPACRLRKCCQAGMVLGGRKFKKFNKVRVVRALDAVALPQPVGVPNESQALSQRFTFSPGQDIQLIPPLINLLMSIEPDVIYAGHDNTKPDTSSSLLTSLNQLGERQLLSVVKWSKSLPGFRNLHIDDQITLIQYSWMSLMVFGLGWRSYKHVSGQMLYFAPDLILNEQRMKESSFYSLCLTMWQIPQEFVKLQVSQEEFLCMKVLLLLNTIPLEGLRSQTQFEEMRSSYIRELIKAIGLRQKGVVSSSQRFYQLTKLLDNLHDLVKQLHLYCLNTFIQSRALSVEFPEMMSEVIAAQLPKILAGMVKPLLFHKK
Summary of the method: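 Seed PR-UAS-bla HEK 293T cells (2% charcoal-stripped FBS), incubate 6 hr at 37C; add compounds in DMSO, 16 hr at 37C; add LiveBLAzer B/G substrate, 2 hr RT; read fluorescence intensity.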

[9] = biological target: Progesterone receptor (Homo sapiens) (UniProt P06401); experiment: qHTS assay to identify small molecule antagonists of the progesterone receptor (PR) signaling pathway (AID 1346795; active = well fitted inhibition curve with a large enough effect in the signal ratio in the repeat runs, not every such curve was filed as active; the % refers to the signal ratio); conditions: PR-UAS-bla HEK293T, beta-lactamase FRET ratio, 16 h; series mostly up to 92.4 µM
Summary of the method: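 Screening used a GripTite HEK293T line with PR-responsive UAS-beta-lactamase. Cells were challenged with compound in the presence of 1 nM R5020 final for 16 hr at 37C; B/G FRET substrate, 2 hr room temperature, fluorescence.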
% is scaled to controls: 0 for no effect and ±100 for the full control effect.

Nc1ccccn1
inactive: Potency [1] | Potency [2] | outcome [3] | outcome [4] | outcome [5] | outcome [6] | Potency [7]

CN1CCC(=C2c3ccccc3CCc3cccnc32)CC1
inactive: Potency [8] | Potency [9] | Potency [1] | Potency [2] | outcome [3] | outcome [4] | outcome [6] | Potency [7]

CC(C)(N)C#N
inactive: Potency [8] | Potency [9] | Potency [1] | Potency [2] | outcome [3] | outcome [4] | outcome [5] | outcome [6] | Potency [7]

C[N+]1(CC2COC(c3ccccc3)(c3ccccc3)O2)CCCCC1 (stereo unspecified)
inactive: activity change, negative = inhibition [9] 3.69% [at 18.9 µM] | activity change, negative = cytotoxicity [2] -1.98% [at 19 µM] | viability change, negative = cytotoxic [3] 7.39% [at 15.8 µM] | activity change, negative = cytotoxicity [4] -19% [at 15.8 µM] | activation [5] 1.32% [at 15.8 µM] | activity, negative = inhibition [6] 1.31% [at 10.5 µM] | activation [7] 10.8% [at 11.8 µM]
